BJeLR viability: kills HRASV12-expressing BJeLR cells | hit rate 0.17% among 300,000 | BJeLR (HRASV12) viability, CellTiter-Glo ATP luminescence, 48 h | AID 1554 | inhibition, % (test concentration not listed); in the data active = inhibition above about 50%; inconclusive = no clear call, values can overlap the other calls
Anthrax LF prot: anthrax lethal factor protease inhibition | multiplex microsphere protease cleavage assay, LF | hit rate 0.12% among 360,000 | inhibition, % at 10 µM | AID 588501 | P15917
Target sequence (P15917 whole entry, looked up): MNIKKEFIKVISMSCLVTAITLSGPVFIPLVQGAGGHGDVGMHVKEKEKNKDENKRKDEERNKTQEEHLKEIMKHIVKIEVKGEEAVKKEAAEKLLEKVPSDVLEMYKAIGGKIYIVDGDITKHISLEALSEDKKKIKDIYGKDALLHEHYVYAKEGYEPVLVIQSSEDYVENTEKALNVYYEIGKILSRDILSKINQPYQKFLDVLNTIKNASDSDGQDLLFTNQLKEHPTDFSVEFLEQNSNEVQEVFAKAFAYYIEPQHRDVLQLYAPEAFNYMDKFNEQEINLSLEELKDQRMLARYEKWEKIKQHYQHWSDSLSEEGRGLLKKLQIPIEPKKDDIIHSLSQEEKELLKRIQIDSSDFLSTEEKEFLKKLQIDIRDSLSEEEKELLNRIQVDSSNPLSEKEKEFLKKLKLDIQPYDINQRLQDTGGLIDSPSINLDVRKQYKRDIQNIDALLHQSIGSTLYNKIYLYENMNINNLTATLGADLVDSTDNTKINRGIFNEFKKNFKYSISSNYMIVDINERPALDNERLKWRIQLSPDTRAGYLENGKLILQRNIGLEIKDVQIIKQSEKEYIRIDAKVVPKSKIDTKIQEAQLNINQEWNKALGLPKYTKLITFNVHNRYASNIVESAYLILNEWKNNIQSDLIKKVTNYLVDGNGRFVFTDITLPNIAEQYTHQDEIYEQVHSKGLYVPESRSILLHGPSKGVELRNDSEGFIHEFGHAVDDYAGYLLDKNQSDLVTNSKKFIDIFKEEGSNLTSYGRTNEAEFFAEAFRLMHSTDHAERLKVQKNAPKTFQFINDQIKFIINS
BoNT F protease: BoNT F light chain protease inhibition; Multiplex microsphere protease cleavage assay, flow cytometry; inhibition, % at 10 µM; hit rate 0.22% among 360,000; AID 588497; in the data active = inhibition above about 35%, passing the limit was not always enough; inconclusive = no clear call, values can overlap the other calls
Bead autofluor: compound fluorescence in toxin protease inhibitor counterscreen. compound autofluorescence counterscreen, microsphere flow cytometry; stronger effect = higher value. fluorescence intensity (no concentration beside the values). hit rate 3.1% among 360,000; in the data active = fluorescence intensity above about 16000; inconclusive = no clear call, values can overlap the other calls
Vc quorum ag: induces V. cholerae light production without autoinducers. hit rate 0.16% among 350,000. activation, % at 18.7 µM. AID 588436. V. cholerae BH1578 lux reporter, luminescence, 6 h; in the data active = activation mostly above about 9.7%, no sharp cut-off; inconclusive = no clear call, values can overlap the other calls; inactive = mostly below about 3.7%
BoNT-A LC inh2: BoNT A light chain protease inhibition; inhibition, % at 10 µM; hit rate 0.17% among 360,000; multiplex microsphere protease substrate cleavage, flow cytometry
Numbers stand for hits; . = inactive; ? = inconclusive; / = no result given. Only some compounds are listed: those with a hit (about 3.7% of all), similar ones and a draw of the others. Cut-off read from the data, not from the text of the source, unless noted: active = inhibition above about 30%; inconclusive = no clear call, values can overlap the other calls; inactive = below that.

SMILES	BJeLR viability	Anthrax LF prot	BoNT F protease	Bead autofluor	Vc quorum ag	BoNT-A LC inh2
CN(Cc1ccccc1)C(=O)Cn1nnc(-c2ccccc2)c1COc1ccc2ccccc2c1	/	.	.	.	.	.
CC(C)C(=O)Nc1cccc(-c2cnc3ccccc3n2)c1	.	.	.	20196	.	.
COC(=O)c1ccccc1NC(=O)C1CC(=O)N(c2ccccc2)C1 (stereo not drawn)	.	.	.	22918	.	.
COc1cccc(-c2cnc3c(NC(C)=O)cc(-c4cccc(C(=O)NCCO)c4)cn23)c1	/	.	.	.	.	.
O=C(COc1ccccc1)NC1CCN(Cc2ccccc2)CC1	.	.	.	17241	.	?
CCc1nc(SCc2nc3ccccc3[nH]2)c2oc3ccccc3c2n1	.	.	.	17511	.	.
Cc1c(CN2CCCCC2C)c(=O)n(-c2ccccc2)n1C (stereo not drawn)	.	.	.	22027	.	?
COc1cccc(C(=O)N2CCC[C@H]2C(=O)N2CCC[C@H]2C(=O)NCc2ccccn2)c1	/	.	.	.	/	.
O=C(COC(=O)c1c[nH]c2ccccc12)NC1CCCC1	/	.	.	.	.	.
C=CCC(C(=O)OC)(C(=O)OC)c1ccc([N+](=O)[O-])cn1	.	.	.	22956	.	?
Cn1c(NCCOc2ccccc2Cl)nc2cc(-c3ccc(F)cc3)sc2c1=O	/	.	.	.	.	.
CN(CC(=O)Nc1cccc(F)c1)C(=O)c1cccc(S(=O)(=O)N2CCN(c3ccc(F)cc3)CC2)c1	/	.	.	.	.	.
Clc1ccc2oc(-c3cccnc3NCc3ccccc3)nc2c1	.	.	.	19024	.	.
Cc1ccc(S(=O)(=O)N(C)C[C@H]2OCCCC[C@@H](C)Oc3ccc(NC(=O)Cc4ccccc4)cc3C(=O)N([C@H](C)CO)C[C@@H]2C)cc1	/	.	.	.	.	.
CC1=C(C(=O)OCC2CCCO2)C(c2ccccc2OC(C)C)C2=C(CC(c3ccco3)CC2=O)N1 (stereo not drawn)	.	.	.	.	.	.
CCCCSc1nnc(CCCCCNC(=O)OC(C)(C)C)o1	.	.	.	16992	.	.
CCCS(=O)(=O)NC(=O)C1(C)CCCN(C(=O)C2(c3ccc(Cl)cc3)CCCC2)C1 (stereo not drawn)	/	.	.	.	.	.
CCc1nc2ccc(C(=O)Nc3ccc4c(c3)OCC(=O)N4)cn2c1N(CC)Cc1cccc(Br)c1	/	.	.	.	.	.
CCOc1cc(C(=O)NCc2ccccc2)ccc1OCC(=O)N1CCCCC1	/	.	.	.	.	.
O=C1C2C3C=CC(CC3)C2C(=O)N1c1ccc(Cl)cc1 (stereo not drawn)	.	/	/	/	.	/
Cc1ccc(S(=O)(=O)NCCOc2nc(N3CCOCC3)nc(N3CCOCC3)n2)cc1	.	.	.	21551	.	.
O=C(C[C@@H]1C[C@H]2c3cc(NC(=O)C4CCC4)ccc3O[C@H]2[C@@H](CO)O1)NCc1ccc(-c2ccccc2)cc1	/	.	.	.	.	.
CC1CCN(C2CCN(C(=O)c3ccccc3F)CC2)CC1	.	/	/	/	.	/
CCOC(=O)c1ccc2nc(C)c(C)nc2c1	.	.	.	.	.	.
CC(C(=O)Nc1ccccc1C(=O)N1CCCC1)n1nnc2ccccc21 (stereo not drawn)	.	.	.	21214	.	.
SMILES	BJeLR viability	Anthrax LF prot	BoNT F protease	Bead autofluor	Vc quorum ag	BoNT-A LC inh2
CCCCn1c(SCC(=O)Nc2nnc(C)s2)nc2c1c(=O)n(C)c(=O)n2C	.	.	.	22970	.	?
COc1ccc2[nH]c3nc(SCC(=O)NNC(=O)c4ccc(OC)c(OC)c4)nnc3c2c1	.	.	.	21437	.	.
OC(c1cc(F)cc(Cl)c1)c1ncc(-c2ccccc2Cl)[nH]1 (stereo not drawn)	/	.	.	.	.	.
COc1ccc2c(c1)C1NC(=S)NC(C)(O2)C1C(=O)Nc1ccc(C)cc1C (stereo not drawn)	.	.	40	.	.	.
CC(=O)Nc1ccc(OCc2cn(CC(=O)c3ccc(O)cc3)nn2)cc1	/	.	.	.	.	.
NC(=O)CCCCC(=O)OCCCc1cccs1	.	.	.	16230	.	.
COc1cc(OC)c(OC)cc1CNCCNC(=O)c1nonc1N	.	.	.	24547	.	.
Cc1c(C(=O)NCc2ccc3c(c2)OCCO3)sc(=O)n1Cc1cccc(C(F)(F)F)c1	/	.	.	.	.	.
Cc1ccc(C2CC(=O)N3CN(Cc4ccco4)CSC3=C2C#N)cc1 (stereo not drawn)	.	.	.	20926	.	.
CCCNS(=O)(=O)c1ccc(OCC(=O)OC)cc1	.	.	.	24397	.	.
CCCNC(=O)C1(C)CCCN(CCOc2ccccc2)C1 (stereo not drawn)	/	.	.	.	.	.
Cc1ccc(C(=O)/C=C\C(=O)c2ccc(C)cc2)cc1	.	.	.	.	.	.
CC1(C)NC(=O)N(CCOCCOc2cccc(Oc3ccccc3)c2)C1=O	.	.	.	.	.	.
CC1=C(C(=O)N(C(C)C)C(C)C)CC(CC(=O)NCc2ccco2)C(=O)N1Cc1ccc(C(C)(C)C)cc1 (stereo not drawn)	/	.	.	.	/	.
CCCn1c(NC(=O)c2ccccc2)nc2ccccc21	.	.	.	.	.	.
Clc1ccc(-n2ncc3c(NCc4ccccn4)ncnc32)cc1	.	.	.	19639	.	.
O=C(NCc1ccc(F)cc1)c1noc2c1CCCCC2	.	.	.	.	.	.
CC(C)C(NS(=O)(=O)c1cc(C(=O)O)ccc1Cl)C(=O)O (stereo not drawn)	.	.	.	.	.	.
Cc1ccc(C)c(S(=O)(=O)C(C#N)c2nc3ccccc3nc2N2CCCC2)c1 (stereo not drawn)	.	.	.	20606	.	.
CCn1c(SCC(=O)c2ccc(Br)cc2)nnc1C(C)NC(=O)Cc1ccc(OC)cc1 (stereo not drawn)	.	.	.	17649	.	.
Cc1cc(C)cc(OCC(=O)Nc2nonc2NC(=O)COc2cc(C)cc(C)c2)c1	.	.	.	18944	.	?
Cn1c(/C=C/c2ccccc2)nc2ccccc21	.	.	.	.	.	.
Cc1ccc2nc(C3CCN(CC(=O)Nc4ccc5c(c4)OCCO5)CC3)[nH]c2c1	.	.	.	23511	.	.
O=C(Nc1ccnn1C1CCN(C/C=C/c2ccccc2)CC1)C1CCCC1	.	.	.	.	.	.
NNC(=O)c1cn2ccccc2n1	.	.	.	19411	.	?
Cc1nn(C)c(C)c1/C=C/C(=O)c1ccccc1	.	.	.	24377	.	.
Nc1ncnc2c1ccn2[C@@H]1O[C@H](CO)[C@@H](O)[C@H]1O	111	.	.	.	.	.
C=CCNC(=S)NNC(=O)c1cccn(Cc2ccc(Cl)cc2)c1=O	.	?	?	?	.	?
O=S(=O)(Nc1ccccc1F)c1ccc2nsnc2c1	.	.	.	.	.	.
COc1ccc(N2COC3c4cccc5cccc(c45)C32)cc1 (stereo not drawn)	.	.	.	20787	.	.
